Screening data from PubChem.
This is a sample that favours compounds with a hit; in the whole collection about 5.2% have one here.
EphB4 antag: EphB4-ephrin-B2 interaction antagonism | 97,000 compounds, 0.15% hits | inhibition, % at 7 µM | AID 720 | EphB4 LBD / TNYL-RAW-Alexa532 peptide, fluorescence polarization;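 active = inhibition above the screen-wide mean inhibition plus 3 SD, cut at about 15% in these data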
Target sequence (P54760 whole entry, looked up, the tested form may be a part): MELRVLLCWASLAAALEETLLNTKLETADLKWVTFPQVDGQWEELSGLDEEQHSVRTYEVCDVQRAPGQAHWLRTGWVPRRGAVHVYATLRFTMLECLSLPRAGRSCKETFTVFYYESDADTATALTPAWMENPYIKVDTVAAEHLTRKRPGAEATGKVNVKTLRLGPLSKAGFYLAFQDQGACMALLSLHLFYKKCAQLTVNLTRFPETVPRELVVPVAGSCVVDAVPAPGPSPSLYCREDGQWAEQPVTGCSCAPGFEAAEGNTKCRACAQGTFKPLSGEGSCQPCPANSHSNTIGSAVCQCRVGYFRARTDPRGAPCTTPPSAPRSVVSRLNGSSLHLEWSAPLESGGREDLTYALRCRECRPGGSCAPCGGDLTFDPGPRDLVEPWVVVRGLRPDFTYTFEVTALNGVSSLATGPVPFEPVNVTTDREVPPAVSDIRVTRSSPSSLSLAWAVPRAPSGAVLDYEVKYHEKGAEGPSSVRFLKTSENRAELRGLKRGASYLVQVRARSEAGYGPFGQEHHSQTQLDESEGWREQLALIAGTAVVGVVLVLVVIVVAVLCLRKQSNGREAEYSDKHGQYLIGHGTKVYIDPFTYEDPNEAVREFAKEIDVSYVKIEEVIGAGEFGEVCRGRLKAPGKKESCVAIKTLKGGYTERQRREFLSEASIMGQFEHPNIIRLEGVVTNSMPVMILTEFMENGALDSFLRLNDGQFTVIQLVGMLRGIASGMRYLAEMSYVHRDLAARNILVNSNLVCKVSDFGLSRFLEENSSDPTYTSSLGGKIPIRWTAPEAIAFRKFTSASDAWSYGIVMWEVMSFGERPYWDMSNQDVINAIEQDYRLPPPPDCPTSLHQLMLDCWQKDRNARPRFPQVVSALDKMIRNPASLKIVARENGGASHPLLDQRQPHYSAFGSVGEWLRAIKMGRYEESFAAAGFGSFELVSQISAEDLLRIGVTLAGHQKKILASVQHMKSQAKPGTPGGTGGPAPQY
PostGolgi ctrl: yeast control strain growth, post-Golgi counter-screen | efflux-deficient yeast background strain, growth absorbance A615, 16 h | 98,000 compounds, 5% hits | AID 738 | inhibition, % at 10 µM
Candida biofilm: kills Candida albicans biofilms | 85,000 compounds, 0.14% hits | AID 834 | C. albicans biofilm + clotrimazole, Alamar Blue | inhibition, % at 6 µM;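 active = inhibition above 20%; inactive = inhibition below 20%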;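 also: preformed 24 hr biofilms exposed to compound for 48 hr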
PostGolgi yeast: growth inhibition of a yeast mutant, post-Golgi transport screen | post-Golgi transport phenotypic cell assay | inhibition, % at 10 µM | 98,000 compounds, 0.9% hits | AID 739;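 also: yeast cells grown in 1536-well plates; yeast grown about 18 h at 30C before absorbance read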
Each line names hits and unclear results; the compound was inactive in the other large screens. Rule as the data show it, unless noted: active = inhibition above about 30%; inactive = the rest.

Cc1ccc(S(=O)(=O)c2c(C)nn(C(C)(C)C)c2OC(=O)c2ccc(Br)o2)cc1	PostGolgi yeast 50
N#CC(C#N)=c1ccc2c(c1)N1C3=C(CCCC3)CC3CCCCC31N=2 (stereo not drawn)	PostGolgi ctrl 50, PostGolgi yeast 44
O=C(Nc1cccc(C(F)(F)F)c1)c1ccc(Cn2cc(Br)cn2)o1	PostGolgi ctrl 38
CCNC(=S)N/N=C1\C(=O)c2cccc3cccc1c23	none (no result: Candida biofilm)
COc1cccc(C(=O)Nc2ccc(N3CCN(Cc4ccccc4)CC3)cc2)c1	none
COc1ccc(C2NC(=O)NC(c3ccccc3)=C2c2nc3ccccc3s2)cc1 (stereo not drawn)	none (no result: Candida biofilm)
CCCC(CCC)C(=O)Nc1cccc(C(=O)O)c1	none
CCCCC1CC1C(=O)Nc1ccc(OC)c(OC)c1 (stereo not drawn)	PostGolgi ctrl 37 (no result: EphB4 antag)
COc1ccc(-c2noc(CSc3nc(N)c(-c4ccccc4)c(=O)[nH]3)n2)cc1	none
Cc1cc(C(C)(C)C)oc1C(=O)N(CC(=O)NC1CCCC1)Cc1ccccc1Cl	PostGolgi ctrl 31 (no result: Candida biofilm)
O=c1[nH]c2ccccc2n2c(-c3ccncc3)nnc12	none (no result: Candida biofilm)
Cc1ccc(S(=O)(=O)NC(C)C(c2cccs2)N2CCN(C)CC2)cc1 (stereo not drawn)	none (no result: PostGolgi ctrl, PostGolgi yeast)
COc1ccc(-c2cc(C(=O)N/N=C/c3ccc4c(c3)OCO4)c3ccccc3n2)c(OC)c1	PostGolgi ctrl 71.7, PostGolgi yeast 37.1 (no result: Candida biofilm)
O=C(c1ccco1)N1c2ccccc2Sc2ccccc21	PostGolgi ctrl 32.0 (no result: Candida biofilm)
C=CCn1c(COc2cccc3ccc(C)nc23)nnc1SCC(=O)OC	PostGolgi yeast 30
Cn1c(N2CCOCC2)c(/C=N/OC(=O)c2ccc(F)cc2)c2ccccc21	PostGolgi ctrl 33.5, PostGolgi yeast 42.2 (no result: Candida biofilm)
Cc1ccc(C(=O)O/N=C/c2c(N3CCOCC3)n(C)c3ccccc23)cc1	PostGolgi ctrl 32.4 (no result: Candida biofilm)
CCn1c(CNc2ccc(F)cc2)nnc1SCC(=O)Nc1ccc(OC)cc1	none (no result: PostGolgi ctrl, PostGolgi yeast)
Cc1ccc(N2C(=O)c3ccccc3C2=O)cc1C	none (no result: PostGolgi ctrl, PostGolgi yeast)
COc1ccc(/C=N/NC(=O)c2cccc([N+](=O)[O-])c2)cc1OC(=O)c1ccccc1	PostGolgi ctrl 32.5 (no result: Candida biofilm)
Cc1sc2nc(C(C)C)nc(SCC(=O)NCc3ccco3)c2c1C	PostGolgi ctrl 39.9
COCCn1c(SCc2csc(-c3ccccc3)n2)nc2ccccc21	PostGolgi ctrl 30 (no result: EphB4 antag)
O=C(NCCc1ccccc1)N1c2ccccc2Sc2ccccc21	none (no result: Candida biofilm)
Cc1ccc(Cn2c(Cc3ccccc3)nc3ccccc32)cc1	PostGolgi ctrl 32 (no result: Candida biofilm)
O=C(Nc1ccc(C(F)(F)F)cc1Cl)c1ccc(Cn2cc(Br)cn2)o1	PostGolgi ctrl 39
COc1ccc(S(=O)(=O)Nc2ccc(N(C)C(C)=O)cc2)cc1	Candida biofilm 42
Nc1nonc1-c1nc2ccccc2n1Cc1ccccc1	PostGolgi ctrl 42
CCOC(=O)c1cnc2ccc(C)cc2c1Sc1ccccc1	PostGolgi ctrl 31 (no result: Candida biofilm)
NC(=O)NCC12CC3CC(CC(C3)C1)C2	none
Cc1nn(Cc2c(F)c(F)c(F)c(F)c2F)c(C)c1NC(=O)c1ccc(COc2ccc(F)cc2)o1	none (no result: Candida biofilm)
CC(=O)Nc1sc(C)c(C)c1C(=O)OC1CCOC1=O (stereo not drawn)	none
COc1cccc(-c2csc(N3CCN(C(=O)Nc4ccc(F)cc4)CC3)n2)c1	none (no result: PostGolgi ctrl, PostGolgi yeast)
CS(=O)(=O)N1CCN(c2ccccc2NC(=O)c2cccc3ccccc23)CC1	none (no result: PostGolgi ctrl, PostGolgi yeast)
CCc1cc2c(N3CCN(c4ccccc4)CC3)ncnc2s1	PostGolgi ctrl 48.3 (no result: Candida biofilm)
O=C(NCC(c1cccnc1)N1CCN(c2ccccc2)CC1)c1ccc2c(c1)OCO2 (stereo not drawn)	PostGolgi yeast 74
Cn1c(=O)c2c(SCC(=O)N3CCCc4ccccc43)nc(CC(C)(C)C)nc2n(C)c1=O	none
NS(=O)(=O)c1ccc(Nc2nc(-c3ccc4ccccc4c3)cs2)cc1	PostGolgi ctrl 42
CN1/C(=C/C(=O)c2cccs2)Sc2ccccc21	none
COc1cc2ccccc2cc1C(=O)Nc1ccccc1N1CCN(S(C)(=O)=O)CC1	PostGolgi ctrl 38
Clc1ccc2c(c1)C(c1cccs1)=NNC(c1cccnc1)=N2	none (no result: Candida biofilm)
CC(=O)Nc1sc2c(c1C(c1ccc(Cl)cc1)N1CCOCC1)CCCC2 (stereo not drawn)	PostGolgi ctrl 31.2
COC(=O)C1=CN(c2cccc(C)c2)C=C(C(=O)OC)C1c1cc(OC)c(O)c([N+](=O)[O-])c1	PostGolgi ctrl 67.0 (no result: Candida biofilm)
Cc1ccnc(N2C(=O)c3cccc4c([N+](=O)[O-])ccc(c34)C2=O)c1	PostGolgi ctrl 53, PostGolgi yeast 105 (no result: Candida biofilm)
CSc1nc(-c2ccccc2)nc(N2CCN(C)CC2)c1C(C)=O	none
CCn1nccc1C(=O)Nc1cc(Cl)ccc1Cl	none
COc1ccc(/C=N/NC(=O)c2cccc([N+](=O)[O-])c2)cc1OC(=O)c1ccc(C)cc1	none (no result: Candida biofilm)
O=C(CN1CCN(Cc2cccc(Cl)c2)C1=O)NCc1ccccn1	none
c1ccc(N2CCN(c3ncnc4sc5c(c34)CCC5)CC2)cc1	none
CCOC(=O)Cn1c(=O)oc2cc(S(=O)(=O)N3CCc4ccccc43)ccc21	none
